Source: PubChem BioAssay (National Center for Advancing Translational Sciences (NCATS))
Most compounds without a hit are left out; they make up all but 12% or so of the library.
AMA1-RON2 inh = AMA1-RON2 (P. falciparum) interaction inhibition; AlphaScreen AMA1-biotinylated RON2 peptide binding; Potency, µM (doses to about 58.2 µM), without a hit: at the highest dose activity change, negative = inhibition, usual class: inhibitors; actives 0.2% (n = 360,000);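 also: 0% = vehicle wells and -100% = peptide control; nearly all actives have a fitted effect of over 45% in size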
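AMA1 (3D7) with his tag at 25 nM final met compounds first, then biotinylated RON2 peptide at 25 nM; detection used donor plus acceptor beads, 10 µg/mL apiece, read by AlphaScreen after 30 min at room temperature.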
SARS PLpro yeast = inhibitors of SARS-CoV papain-like protease in yeast; S. cerevisiae expressing SARS-CoV PLpro, growth rescue; Potency, µM (series often up to 32.9 µM), without a hit: at the highest dose activity, positive = growth rescue, actives largely listed as activators; actives 0.19% (n = 330,000); calls by dose curve; also: 0% is about no effect; nearly all actives have a fitted effect of over 55% in size
NS1 function inh = blocks influenza NS1 protein function | actives 0.4% (n = 270,000) | Potency, µM (top dose mostly 46.1 µM), without a hit: top-dose activity, positive = more growth; calls by dose curve; also: actives are rising curves; nearly all actives have a fitted effect of over 50% in size
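Recovery from NS1-induced slow growth read by OD600 in budding yeast switched to galactose assay medium (pH 6.0, -URA) at 1:100 dilution. Compound 23 nl per well; the matching strain lacking NS1 serves as control.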
Pf growth 48h = inhibits P. falciparum growth in the first generation, 48 h | Potency, µM (top dose mostly 28.7 µM), inactives show top-dose activity change, negative = inhibition, hits mostly inhibitors | actives 5.9% (n = 310,000) | P. falciparum luciferase growth in erythrocytes, 48 h; also: % is scaled to controls: 0 for no effect and ±100 for the full control effect
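Luciferase-expressing parasites in RBCs, 2% Hct / 0.1% parasitemia final; RPMI 1640 + 0.5% Albumax; 37 C, 5% CO2, one generation; luminescence read-out, lower signal = inhibition.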
Pf growth 96h = P. falciparum growth inhibition at 96 hours. Potency, µM (doses to about 28.7 µM), inactives show at the highest dose activity change, negative = inhibition, most hits filed as inhibitors. P. falciparum luciferase reporter growth, 96 h. actives 6.9% (n = 320,000). AID 504834; also: % is scaled to controls: 0 for no effect and ±100 for the full control effect
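P. falciparum expressing integrated firefly luciferase grown in erythrocytes (2% hematocrit, 0.05% parasitemia final) with compounds for 96 hours at 37 C, 5% CO2. Growth inhibition read as loss of luminescence after adding luciferase detection reagent.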
HCV inhibitor = HCV inhibition. Huh7.5.1 HCVcc-Cre infection, luciferase reporter, 44 h. Potency, µM (titrated, usually from 41.8 µM), inactives show top-dose activity change, negative = inhibition, most hits filed as inhibitors. actives 3.4% (n = 340,000). AID 651820; also: % is scaled to controls: 0 for no effect and ±100 for the full control effect
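Whole-lifecycle infectious HCVcc-Cre system; cells 1,000/well, compound then virus (~0.5 moi) added 4 h after plating, 44 h culture. Luciferase read 15 sec following 15 min substrate incubation, room temp.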
* hit, by the source's call. Unless noted, calls follow the shape of the dose curve; as a rule, active = well fitted curve in the direction sought with a large enough effect; inconclusive = small, poorly fitted or top-dose-only effect, or another doubt; inactive = no such curve, though single readings can be large; an effect the other way counts as inactive or inconclusive. Potency is read from the fitted curve at half-maximal effect.

How did COc1cc(CNCc2cccs2)ccc1OCc1ccccc1 do in these assays?
AMA1-RON2 inh: inconclusive; SARS PLpro yeast: 1%; NS1 function inh: -1%; Pf growth 48h: 36%; Pf growth 96h: inconclusive; HCV inhibitor: inconclusive

Results for Cc1cccc(/C=N/NC(=O)c2cc(C)nc3ccccc23)n1 ?
AMA1-RON2 inh: 22%; SARS PLpro yeast: 2%; NS1 function inh: 4%; Pf growth 48h: -17%; Pf growth 96h: 28%; HCV inhibitor: 6%

Results for O=C(C[C@H](c1ccccc1)c1c(O)c2ccccc2oc1=O)c1ccccc1 ?
NS1 function inh: 6%

What do the screens show for `COCCN(Cc1nc(C2(c3ccc(C)cc3)CCCC2)no1)C(C)C`?
AMA1-RON2 inh: -1%; SARS PLpro yeast: 1%; NS1 function inh: -10%; Pf growth 48h: inconclusive; Pf growth 96h: 13µM*; HCV inhibitor: -8%

Results for CCCNc1nc2ccccc2n2c(C)nnc12 ?
AMA1-RON2 inh: -6%; SARS PLpro yeast: 0%; NS1 function inh: 6%; Pf growth 48h: 8%; Pf growth 96h: 9.3µM*; HCV inhibitor: -16%

Results for Cc1cc2c(cc1C)C(c1ccsc1)CC(=O)N2 (centres undefined) ?
AMA1-RON2 inh: 9%; SARS PLpro yeast: 1%; Pf growth 48h: 95%; Pf growth 96h: 4.7µM*; HCV inhibitor: 22%

What do the screens show for `C#CCOCCOCCOCCNc1nc(N2CCN(C(=O)[C@H]([C@@H](C)CC)n3cc([C@@H](N)Cc4ccc(O)cc4)nn3)CC2)nc(N2CCN(C(=O)[C@H](Cc3cc4ccccc4[nH]3)n3cc([C@@H](N)C(C)CC)nn3)CC2)n1` (some centres undefined)?
SARS PLpro yeast: 0%; NS1 function inh: 0%; Pf growth 48h: inconclusive; Pf growth 96h: 12µM*

Results for CC12CCC(=O)N1C(C(=O)NCCN1C(=O)S/C(=C\c3ccc(F)cc3)C1=O)CS2 (centres undefined) ?
AMA1-RON2 inh: 10%; SARS PLpro yeast: -7%; Pf growth 48h: inconclusive; Pf growth 96h: inconclusive; HCV inhibitor: -1%

Results for CCc1ccc(CN2CCC(Oc3ccc(C(=O)N4CCCC4)cc3)CC2)cc1 ?
AMA1-RON2 inh: -7%; SARS PLpro yeast: 7%; NS1 function inh: -4%; Pf growth 48h: 9.3µM*; Pf growth 96h: inconclusive; HCV inhibitor: inconclusive

What do the screens show for `O=C(O)c1ccc(S(=O)(=O)c2ccc3c(c2)C(=O)N(c2ccccc2[N+](=O)[O-])C3=O)cc1`?
AMA1-RON2 inh: -3%; SARS PLpro yeast: -4%; NS1 function inh: 13%; Pf growth 48h: 6%; Pf growth 96h: 13µM*; HCV inhibitor: 2%

What do the screens show for `CCc1[nH]nc2c1C(c1cccc(OC(=O)N3CCOCC3)c1)C(C#N)=C(N)O2` (centres undefined)?
AMA1-RON2 inh: -6%; SARS PLpro yeast: -9%; NS1 function inh: -2%; Pf growth 48h: -1%; Pf growth 96h: -9%; HCV inhibitor: 13%

How did O=S(=O)(NCc1cn2ccccc2n1)c1ccccc1F do in these assays?
AMA1-RON2 inh: -3%; SARS PLpro yeast: 2%; NS1 function inh: -3%; Pf growth 48h: 126%; Pf growth 96h: 39%; HCV inhibitor: 11%

How did NNC(=O)CN1C(=O)Nc2ccc(Cl)cc2C1c1ccccc1 (centres undefined) do in these assays?
AMA1-RON2 inh: 36%; SARS PLpro yeast: -4%; NS1 function inh: 12%; Pf growth 48h: inconclusive; Pf growth 96h: inconclusive; HCV inhibitor: 1%

How did COc1ccc(C(=O)NC(C(=O)OCC(=O)Nc2sccc2C(N)=O)C(C)C)cc1 (centres undefined) do in these assays?
AMA1-RON2 inh: 6%; SARS PLpro yeast: 5%; Pf growth 48h: 12µM*; Pf growth 96h: -15%; HCV inhibitor: -7%

What do the screens show for `COc1cccc(CNC(=O)Cc2csc(NC(=O)Nc3ccccc3OC)n2)c1`?
AMA1-RON2 inh: 1%; SARS PLpro yeast: 2%; Pf growth 48h: inconclusive; Pf growth 96h: inconclusive; HCV inhibitor: 5.6µM*

How did C(=N\Nc1nc(-c2ccccc2)cs1)/c1ccncc1 do in these assays?
AMA1-RON2 inh: 3%; SARS PLpro yeast: -3%; NS1 function inh: -7%; Pf growth 48h: -23%; Pf growth 96h: inconclusive; HCV inhibitor: -30%
